Source: PubChem BioAssay
In the library only some 3.6% were active in any assay of this set; here they are far more common.
Pf apPOL inh = Pf-apPOL DNA polymerase inhibition; Recombinant Pf-apPOL, molecular beacon fluorescence, 1.5 h; inhibition, % at 10 µM; 210,000 compounds, 0.25% hits
mHTT CaM bind = mHTT-calmodulin interaction abrogation. P42858. 190,000 compounds, 3.6% hits. AlphaScreen His-mHTT/GST-CaM binding, luminescence. inhibition, % at 15 µM;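 note: 0% = both proteins with DMSO and 100% = one protein alone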
* hit, by the source's call; . = not tested or not shown; + = active, no number; ! = repeats disagree. Cut-off read from the data, not from the text of the source: active = inhibition above about 50%; inactive = the rest.

SMILES	Pf apPOL inh	mHTT CaM bind
COc1cc(C2C(C#N)=C(N)Oc3n[nH]c(-c4cc(OC)c(OC)c(OC)c4)c32)ccc1O (configuration not stated)	-3	10
CCOC(=O)c1cccc(NS(=O)(=O)c2ccc3[nH]c4c(c3c2)CCCC4)c1	-3	95*
Nc1ccc2nc(-c3ccccc3-c3nc4ccc(N)cc4[nH]3)[nH]c2c1	1	41
O=C(C[C@H]1C(=O)N(CCc2ccccc2)C[C@@H]1Cc1ccccc1)Nc1ccc(Br)cc1	-2	30
COc1cccc(Oc2coc3cc(OC(=O)C(C)C)ccc3c2=O)c1	-6	31
CCOC(=O)NC(=S)c1ccc(OC)cc1	3	.
CCCc1[nH]nc(-c2cccc(F)c2)c1NC(=O)CC	0	0
O=C(Nc1ncccc1Cl)c1cccc(Cl)c1	-4	-8
COc1ccccc1NC(=O)c1cc(S(=O)(=O)NCCc2ccc(Cl)cc2)ccc1F	-4	-2
Cc1ccc(C(=O)N/C(=C/c2ccc3c(c2)OCO3)C(=O)NCCCC(=O)O)cc1	-8	-4
O=C(C[C@H]1C(=O)N(Cc2ccccc2)C[C@@H]1Cc1ccccc1)Nc1ccc(Br)cc1	0	52*
NS(=O)(=O)c1ccc(NC(NC(=O)c2ccc([N+](=O)[O-])cc2)C(Cl)(Cl)Cl)cc1 (configuration not stated)	-10	15
COCC(=O)N1CC2CN(S(=O)(=O)c3ccc(OC)cc3)CC(C1)O2	-4	3
Cc1ccc(Cl)cc1N1CCN(C(=O)C2(S(=O)(=O)c3ccc(Cl)cc3)CC2)CC1	1	92*
CCCNC(=O)c1cncc(-c2ccc(F)cc2F)c1	62*	12
C[C@@H](c1ccccc1)N1C[C@H](COCc2ccccc2)Oc2cc(N3CCC[C@H]3CO)ccc2S1(=O)=O	-7	47
OCCCn1c(-c2ccc(I)cc2)csc1=Nc1ccccc1	-5	70*
COc1ccccc1-n1nnc(C(=O)Nc2ccccc2)c1N	-5	-1
Cc1ccc(-c2c(C(=O)NCCN3CCN(c4ccccc4)CC3)oc(=O)c3ccccc23)cc1	-1	54*
CN1CCc2cc(C(CNC(=O)c3cccs3)N3CCOCC3)ccc21 (configuration not stated)	-19	95*
O=[N+]([O-])c1ccccc1NCCNS(=O)(=O)c1ccccc1	-3	16
O=C(NCC1CCCO1)N1CCc2c(nc3cc(-c4ccccc4Cl)[nH]n3c2=O)C1 (configuration not stated)	-3	28
COc1ccc(OC)c(Nc2nc(-c3cccc([N+](=O)[O-])c3)cs2)c1	3	4
C=C(C)C1CC=C(CN2CCN(c3ccccn3)CC2)CC1 (configuration not stated)	-4	-10
O=[N+]([O-])c1ccc(-n2cncn2)c(F)c1	.	1
SMILES	Pf apPOL inh	mHTT CaM bind
Cc1nnc(-c2ccccc2)n1-c1ccc([N+](=O)[O-])cc1	-2	8
O=C(C=Cc1ccccc1)Oc1ccc2c(c1)OC(=Cc1ccco1)C2=O	6	79*
COc1ccc(-c2csc(=Nc3ccccc3)n2CCO)cc1	-5	45
Cc1ccccc1CN1CCSCCS1(=O)=O	1	-8
Cc1cc(C)c(S(=O)(=O)Nc2ccc3oc(=O)sc3c2)cc1C	2	42
COc1ccc(CN2COc3ccc4c(c3C2)OC(=Cc2cccc(OC)c2OC)C4=O)cc1OC	-6	-3
COc1ccc(Nc2nc(N)nc(CN3CCCCC3)n2)cc1	-4	0
COc1cc(-c2nnc(SCC(=O)c3ccc(Cl)cc3Cl)o2)cc(OC)c1OC	-5	2
COc1ccc(C(C[N+](=O)[O-])c2c(C)[nH]c3ccccc23)c(OC)c1 (configuration not stated)	2	63*
Nc1cc(Cl)c(Oc2cccc(Cl)c2Cl)cc1[N+](=O)[O-]	-3	97*
CCc1cc(C2CCCN2C(=O)c2cc(-c3cccc(Cl)c3)on2)on1 (configuration not stated)	-2	-4
CC(=O)N1c2c(cc(Br)cc2S(=O)(=O)N2CCc3ccccc32)CC1C (configuration not stated)	1	20
Cc1ccc(S(=O)(=O)N2CCc3c(c(-c4nc(-c5ccccc5)no4)nn3C)C2)cc1C	-3	-10
O=c1/c(=C/c2ccccc2Br)sc2ncnn12	-5	4
COc1cc(C2CC(=O)Nc3cc(C)c(C)cc32)cc(Br)c1OC (configuration not stated)	-8	98*
Cc1cc(C)n2nc(SCC(=O)Nc3ccc(C)c(Cl)c3)nc2n1	-9	51*
COc1ccccc1-c1coc2cc(OC(=O)c3cc(OC)c(OC)c(OC)c3)ccc2c1=O	-7	2
COc1ccc(-c2cc(C(F)(F)F)n3nc(C(=O)NCC4CCCO4)cc3n2)cc1 (configuration not stated)	-5	3
COc1ccc(C(=O)ON=C2C(C)=CC(=O)C=C2C)cc1	1	55*
Cc1c(Cl)c(=O)[nH]c2ccccc12	-8	.
CC(=O)c1ccc(NS(=O)(=O)c2cccc(C(=O)Nc3ccc([N+](=O)[O-])cc3)c2)cc1	-2	-3
O=C(Cc1cccc(F)c1)Nc1cnc(N2CCOCC2)nc1	-4	-4
COc1cc([N+](=O)[O-])ccc1-c1ccc(C(=O)Nc2cccnc2)o1	0	61*
O=c1oc2cc(O)ccc2cc1-c1nnc(Nc2c(F)cccc2F)s1	-7	-39
Clc1ccc(-c2csc(Nc3ccc(Oc4ccccc4)cc3)n2)cc1	1	52*
SMILES	Pf apPOL inh	mHTT CaM bind
Cc1ccc(C(=O)N2CCC(CCNS(=O)(=O)c3ccccc3C)CC2)cc1	-1	49
CCOC(=O)c1cccc(NC(=O)N2CC3CCCN3c3ccccc32)c1 (configuration not stated)	0	78*
COc1ccc(N2CCN(c3cc(N4CCN(C)CC4)ccc3[N+](=O)[O-])CC2)cc1	-5	54*
COc1ccc(OC)c(NC(=O)N2CCc3cn(C)c4cccc(c34)C2)c1	3	62*
Cc1cccc(C2=NC3(CCN(CC(=O)Nc4cc(F)ccc4F)CC3)NC2=O)c1	2	-4
COc1ccc(-c2ccc(=O)n(CCNC(=O)c3ccno3)n2)cc1	4	0
CCC(=O)NC(c1cccc([N+](=O)[O-])c1)c1ccc2cccnc2c1O (configuration not stated)	-2	100*
COc1cc(C=Nc2ccc(S(=O)(=O)Nc3ccccn3)cc2)ccc1OCc1ccccc1	-9	-1
CCNC(=O)C1CC(=O)N(CCc2c[nH]c3ccc(Cl)cc23)C1 (configuration not stated)	-2	5
CC1=NN(c2cc(Cl)c(S(=O)(=O)O)cc2Cl)C(=O)C1	3	0
COc1ccccc1C(=O)O/N=C1\C=CC(=O)C=C1C	-1	+
CCN1c2ccccc2-n2cccc2C12CCN(C(=O)Nc1ccccc1C)CC2	-2	4
CC(C)CNC(=O)c1n[nH]c2c1CN(C(=O)Cc1ccccc1F)CC2	-3	12
Oc1ccc(N2Cc3ccccc3C2)cc1	-8	100*
CCC(CO)NCC(O)Cn1c2ccccc2c2ccccc21 (configuration not stated)	-3	-3
